Most compounds without a hit are left out; they make up all but 8% or so of the library.
KB-V1 cytotox: qHTS assay for MDR1-selective chemotherapeutics: Primary screen using the drug-selected MDR subline cells KB-V1; KB-V1 MDR cells viability, CellTiter-Glo, 72 h; Potency, µM (titrated, usually from 46.1 µM), actives largely listed as cytotoxic; 400,000 tested, 3.4% active; also: nearly all actives have a fitted effect of over 60% in size
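Compound-treated KB-V1 multidrug-resistant cells, 72 h, 37 degrees C; viability by CellTiter-Glo. Fitted qHTS curves give the values.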
SW480 rereplic: A quantitative high throughput screen for small molecules that induce DNA re-replication in SW480 colon adenocarcinoma cells; 340,000 tested, 1.8% active; Potency, µM (top dose mostly 46.1 µM), usual class: activators; SW480 DNA re-replication, Hoechst DNA content imaging, 48 h; also: nearly all actives have a fitted effect of over 55% in size
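Readout is total intensity of Hoechst-stained nuclei, excited at 405 nm and collected at 500-530 nm. Compound treatment lasted 48 hr at 37 C in 5% CO2 before staining.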
HT1080-NT tox: qHTS for induction of synthetic lethality in tumor cells producing 2HG: qHTS for the HT-1080-NT fibrosarcoma cell line; AID 686970, 2013; Potency, µM (top dose mostly 46.1 µM), usual class: cytotoxic; HT-1080-NT fibrosarcoma viability, CellTiter-Glo ATP luminescence, 48 h; 360,000 tested, 1.6% active;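 also: NT is the 2HG producing partner of a matched IDH1 knockdown line; nearly all actives have a fitted effect of over 55% in size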
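Viability of the 2HG-overproducing fibrosarcoma line after 48 hours of compound exposure at 37 degrees C was determined by luminescence with CellTiter-Glo, and concentration-effect curves were then fitted and categorized.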
HT1080 IDH1KD tx: qHTS for induction of synthetic lethality in tumor cells producing 2HG: qHTS for the HT-1080-IDH1KD cell line; Potency, µM (highest dose often 46.1 µM), hits mostly cytotoxic; 360,000 tested, 2% active; HT-1080 IDH1 knockdown viability, ATP luminescence, 48 h; AID 686971, 2013
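Cytotoxicity counter-line: IDH1KD HT-1080, 48 h, CellTiter-Glo. Curves classed by r2, magnitude and activity.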
KB-3-1 tox: qHTS assay for MDR1-selective chemotherapeutics: Primary screen using the parental adenocarcinoma cell KB-3-1; Potency, µM (doses to about 46.1 µM), usual class: cytotoxic; 400,000 tested, 1.4% active; KB-3-1 viability, CellTiter-Glo ATP luminescence, 72 h; also: nearly all actives have a fitted effect of over 60% in size
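Parental KB-3-1 viability, qHTS format: 72 h compound exposure, 37 °C; CellTiter-Glo; media-only wells and DMSO plates as controls; concentration-effect fits on corrected data.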
MCF10A rerep: A quantitative high throughput screen for small molecules that induce DNA re-replication in MCF 10a normal breast cells | MCF 10A DNA re-replication, Hoechst nuclear intensity, 48 h | 350,000 tested, 2.9% active | Potency, µM (top dose mostly 46.1 µM), hits mostly activators | AID 624296, 2012; also: nearly all actives have a fitted effect of over 50% in size
A number is an active result; – = inactive; ? = inconclusive; · = not tested or not shown. Calls follow the shape of the dose curve; as a rule, active = well fitted curve in the direction sought with a large enough effect; inconclusive = small, poorly fitted or top-dose-only effect, or another doubt; inactive = no such curve, though single readings can be large; an effect the other way counts as inactive or inconclusive.

SMILES	KB-V1 cytotox	SW480 rereplic	HT1080-NT tox	HT1080 IDH1KD tx	KB-3-1 tox	MCF10A rerep
CC(C)C[C@H](NC(=O)c1nc[nH]c1C(=O)NC1CCN(C(=O)OC(C)(C)C)CC1)C(=O)OC(C)(C)C	–	–	?	?	?	13µM
S=c1[nH]nc(-c2cc(-c3ccccc3)n[nH]2)n1/N=C/c1ccc(Cl)cc1	–	–	–	–	–	?
CCOC(=O)C(=O)c1c(-c2ccc(C)cc2)nc2ccccn12	–	–	–	–	–	?
O=C(Nc1cccc(F)c1)C1CCN(c2nnnn2-c2ccccc2)CC1	?	?	–	–	?	?
COc1cccc(-c2ccc(NC(=O)C3CCCN(Cc4cnn(C(C)C)c4)C3)cc2)c1 (stereo not given)	–	?	18.4µM	?	?	18.4µM
CCCCCCSc1nnc(-c2cnn(-c3ccccc3)c2-n2cccc2)n1C	–	–	18µM	?	–	?
CCOc1ccc(OCCC(=O)N(CC)CC(=O)Nc2c(F)cccc2F)cc1	?	–	–	–	–	–
COc1cccc(/C=N/NC(=O)c2cccc([N+](=O)[O-])c2)c1OS(=O)(=O)c1ccccc1	10µM	–	–	–	–	–
CCCCn1c(-c2nonc2NC(=O)c2ccccc2Cl)nc2ccccc21	?	–	–	–	3.3µM	–
CC(=O)[C@@H]1[C@@H](C(=O)c2ccc(F)cc2)[C@]2(C(=O)Nc3ccccc32)[C@H]2C=Cc3cc(F)ccc3N12	–	?	?	–	–	21µM
O=C(Nc1ccccn1)c1sc2ccccc2c1Cl	–	·	·	·	–	·
CCN1/C(=C/c2cccc[n+]2C)Sc2ccc(OC)cc21	–	–	?	?	?	–
Nc1c(C(=O)Nc2ccc3c(c2)OCCO3)nnn1CCc1ccccc1	?	?	?	?	6.5µM	–
Cc1cc([N+](=O)[O-])nn1CCCC(=O)Nc1cc(Oc2ccccc2)cc([N+](=O)[O-])c1	–	–	–	–	–	–
Cc1ccccc1OCC(=O)Nc1ccc(OCc2cc(=O)n3ccsc3n2)cc1	?	·	·	·	–	·
O=[N+]([O-])c1ccc(Sc2cccc[n+]2[O-])c2nonc12	?	?	0.15µM	0.58µM	?	?
CCOc1cc(CN2CCCCCC2)ccc1OC	–	?	–	–	–	–
O=C(c1ccco1)[C@@H]1[C@@H]2C(=O)N(c3ccccc3)C(=O)[C@@H]2C2c3ccccc3C=CN21 (stereo not given in full)	–	–	–	–	–	–
Nc1c(Cl)cc(C2=NCCn3nc4ccccc4c32)cc1Cl	21µM	–	–	–	6.5µM	–
NS(=O)(=O)c1ccc(CCNC(=O)Cn2c(-c3cccs3)cc3ccccc32)cc1	–	·	·	·	–	·
COc1ccc(/C=C2\SC(=S)N(CCC(=O)NCCCn3ccnc3)C2=O)cc1	–	–	–	–	–	–
COC(=O)[C@]1(C)CCC[C@@]2(C)C3CC[C@]4(OC(C)=O)C[C@@]3(CCC21)CC4=O (stereo not given in full)	–	–	–	–	–	?
Cc1cccc(-n2c(SCC(=O)NCc3ccco3)nc3ccccc3c2=O)c1	10.3µM	?	–	?	–	?
Cc1c(Cl)cccc1NC(=O)Nc1c[nH]c(=O)[nH]c1=O	–	·	·	·	–	·
Cc1ccc(N=C2NC(=O)/C(=C/c3cccn3C)S2)c(C)c1	23.1µM	–	–	–	–	–
COc1ccc(/C=C(/CC(=O)NCc2ccc(Cl)cc2)c2nc3ccccc3s2)cc1	10.3µM	?	–	–	–	–
O=C(c1cccc(S(=O)(=O)N2CCc3ccccc32)c1)N1CCN(c2ccccn2)CC1	?	–	?	9.2µM	6.51µM	–
CC(C)c1ccc2[nH]c3c(c2c1)CCCC3=O	13µM	–	21µM	?	–	–

From PubChem
